About 11,000 (3.5%) of roughly 310,000 compounds were called active. Inconclusive results (about 4%) are left out. For the sample, actives were picked, then their nearest neighbours and some compounds at random. More than one record can exist for a structure, and the calls need not agree. Values without a mark were called inactive. The call rests on the fitted dose curve; in most records, active means well fitted inhibition curve with a large enough effect; inconclusive means small, poorly fitted or top-dose-only effect, or another doubt; inactive means no such curve, though single readings can be large or run the other way.
What follows are compounds tested against 4'-phosphopantetheinyl transferase ffp (Bacillus subtilis) (UniProt Q9F4F7) (assay: qHTS Assay for Inhibitors of Bacillus subtilis Sfp phosphopantetheinyl transferase (PPTase)). Details: Biochemical Sfp PPTase activity.
Outline: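 Step 1, compound plus 15 nM Sfp-PPTase, 15 min, room temperature. Step 2, add rhodamine-CoA (5 uM) and BHQ-2-YbbR (12.5 uM). Step 3, read 525/598 nm fluorescence at 0 and 30 min.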
`O=C(c1cccc(F)c1)N1CCN(c2ccc([N+](=O)[O-])c3cccnc23)CC1` gave a largest response in the series, negative = inhibition of 1.54%. `O=C(Nc1cccnc1Cl)c1cc(-c2cccc(Cl)c2)on1` showed a largest response in the series, negative = inhibition of -6.07%. `Cn1c(=O)c2c(SCC(=O)NCC3CCCO3)nc(CC(C)(C)C)nc2n(C)c1=O` (configuration not stated) showed a largest response in the series, negative = inhibition of -16%. `Cc1cccc(NC(=O)C2CCCN(C(=O)NCc3ccccc3)C2)c1C` (configuration not stated) showed a largest response in the series, negative = inhibition of 5.34%. For `COC(=O)c1cnn2c(C(F)(F)F)cc(-c3ccco3)nc12`, the largest response in the series, negative = inhibition was -3.33%. For `O=C(CN1CCN(c2ccc(O)cc2)CC1)NC1CCCc2ccccc21` (configuration not stated), the Potency was 17.8 µM (active). With `N#Cc1ccccc1CN1C(=O)S/C(=C/c2cccn2-c2cccc(C(=O)O)c2)C1=O` the largest response in the series, negative = inhibition was -18.1%. `O=C(CN1CCN(Cc2ccccc2)CC1)Nc1ccc(F)c(F)c1` was tested, and the Potency was 56.2 µM (active). Work on `O=C(NC1CCCC1)C(c1ccco1)N(C(=O)c1ccco1)c1ccc(F)cc1` (configuration not stated) yielded a largest response in the series, negative = inhibition of 20.8%. `CCOc1ccc(Nc2nc(Cc3nnc(SCC(=O)NC4CCCC4)n3C)cs2)cc1` was tested, and the Potency was 89.1 µM (active). For `COc1ccc(CCNC(=O)c2ccccc2-c2ccccc2C(=O)O)cc1OC`, the largest response in the series, negative = inhibition was 5.81%. `O=C(NCCc1ccccc1)C(=O)NCC1OCCN1S(=O)(=O)c1cccs1` (configuration not stated) was tested, and the largest response in the series, negative = inhibition was 15%. `O=C(NC(c1ccccc1)c1ccccc1)N1CCN(CCO)CC1` showed a largest response in the series, negative = inhibition of 5.46%. For `COC/C=C/C1=CC2=CC(=O)C(C)(OC(=O)CCC(=O)OC)C(=O)C2=CO1` (configuration not stated), the Potency was 56.2 µM (active) and the largest response in the series, negative = inhibition was -28.3%. For `COC(=O)CNC(c1ccccc1Cl)c1cc(Br)ccc1NC(=O)CCN1CCOCC1` (configuration not stated), the Potency was 56.2 µM (active). Work on `O=C(Nc1cccc(-c2nc3ccccc3[nH]2)c1)c1ccc(C(=O)Nc2cccc(-c3nc4ccccc4[nH]3)c2)cc1` yielded a largest response in the series, negative = inhibition of -19.4%. Work on `CCc1nc(Nc2ccc(NC(C)=O)cc2)c2oc3ccccc3c2n1` yielded a largest response in the series, negative = inhibition of 3.27%. Work on `CCn1c(SCC(=O)Nc2cc(C)c(Cl)cc2OC)nnc1-c1ccco1` yielded a largest response in the series, negative = inhibition of 2.43%. In the case of `Cc1cc(C)n(-c2ccc3nncn3n2)n1`, the largest response in the series, negative = inhibition is reported as 10.3%. Compound `COc1ccc(CCNC(=O)C(=O)NCC2OCCN2S(=O)(=O)c2ccc(OC)c(C)c2)cc1` (configuration not stated) has a largest response in the series, negative = inhibition of 8.83%. With `Cc1ccc(C(=O)CSc2ccccc2C(=O)O)cc1` the largest response in the series, negative = inhibition was 13.7%. For `COc1c(O)ccc2c1CN1CCc3cc4c(cc3C1C2)OCO4` (configuration not stated), the Potency was 35.5 µM (active). For `CCCCn1c(-c2cccc(C)c2)nc2cc3[nH]c(=O)c(C(C)C)nc3cc21`, the largest response in the series, negative = inhibition was -18.3%. For `CCOC(=O)c1sc(NC(=O)c2ccncc2)nc1C`, the largest response in the series, negative = inhibition was -1.23%. `O=C(NNC(=S)Nc1ccc(Br)cc1Cl)c1ccco1` was tested, and the largest response in the series, negative = inhibition was 12.1%. With `NC(=O)c1nsc(C(=O)N(CCCN2CCOCC2)C(C(=O)NC2CCCCC2)c2ccc(Cl)cc2)c1N` (configuration not stated) the largest response in the series, negative = inhibition was 15%. `CCOC(=O)C1(Cc2cccc(OC)c2)CCN(C(C)CC(C)(C)O)CC1` (configuration not stated) was tested, and the Potency was 35.5 µM (active). Work on `CC(C)(C)c1ccc(C(CC(=O)O)NS(=O)(=O)Cc2ccccc2)cc1` (configuration not stated) yielded a largest response in the series, negative = inhibition of -0.492%. With `O=Cc1c(N2CCN(c3cccc(Cl)c3)CC2)nc2ccccn2c1=O` the largest response in the series, negative = inhibition was -4.2%. In the case of `CN(C)/C=C1\C=C(c2ccccc2)OC1=O`, the Potency is reported as 20 µM (active). For `COc1ccc(C)cc1NC(=O)CNCc1cccs1`, the largest response in the series, negative = inhibition was -7.78%. `CC(=O)Nc1cccc(C(=O)OCN2C(=O)c3ccccc3C2=O)c1` gave a largest response in the series, negative = inhibition of 7.23%. `N#CC1=C(N)C(C#N)(C#N)[C@H](c2ccsc2)[C@H]2COCC=C12` was tested, and the Potency was 2.51 µM (active). In the case of `CC(CCc1ccccc1)NC(=O)c1cnc(Cl)c(Cl)c1` (configuration not stated), the largest response in the series, negative = inhibition is reported as 8.93%. Compound `O=C(COc1ccccc1)Nc1ccc(C(=O)N2CCCC2)cc1` has a largest response in the series, negative = inhibition of 22.7%. Work on `Cc1cc(C)c(NC(=O)CN2CCCCCC2)c(C)c1` yielded a largest response in the series, negative = inhibition of -2.37%. `CC1(c2ccccc2Cl)NC(=O)N(CC(=O)NC(=O)NCc2ccco2)C1=O` (configuration not stated) was tested, and the Potency was 79.4 µM (active). In the case of `Cc1cccc(C(=O)NCC(=O)OCC(=O)N2CC3(C)CC2CC(C)(C)C3)c1` (configuration not stated), the largest response in the series, negative = inhibition is reported as -0.692%. `Cc1cc(C)cc(Oc2c(C(F)(F)F)oc3cc(OCC(=O)O)ccc3c2=O)c1` showed a largest response in the series, negative = inhibition of 5.59%. With `O=C(NCCCN1CCOCC1)c1cc2c(s1)CCC2` the largest response in the series, negative = inhibition was 23.9%. Work on `COc1ccc(NC(=O)Cn2ncn3c(cc4ccccc43)c2=O)c(OC)c1OC` yielded a largest response in the series, negative = inhibition of 14.8%. `Cc1ccc2sc(N(CCN(C)C)C(=O)/C=C/c3cccs3)nc2c1C` gave a largest response in the series, negative = inhibition of 4.98%. In the case of `CCOC(=O)c1c(NC(=O)CSc2nnc(C)c(=O)[nH]2)sc2c1CCC2`, the largest response in the series, negative = inhibition is reported as 12%. In the case of `COCCNC(=S)Nc1cc(S(=O)(=O)N2CCOCC2)ccc1N1CCCCC1`, the Potency is reported as 1 µM (active). `O=S(=O)(c1ccccc1)c1nc(-c2ccccc2)oc1NCCCN1CCOCC1` showed a largest response in the series, negative = inhibition of 11.1%. For `C/C(=N\Nc1ncc(Cl)cc1Cl)c1ccc(S(=O)(=O)NCc2ccco2)cc1`, the largest response in the series, negative = inhibition was -16.4%. `CCCc1cc(-c2n[nH]c(=S)n2CC)c2ccccc2n1` gave a largest response in the series, negative = inhibition of -1.53%. `Cc1cc(C)n(-c2ccc(NC(=O)C3CCCCN3C(=O)c3cccs3)cc2)n1` (configuration not stated) was tested, and the largest response in the series, negative = inhibition was 4.09%. Work on `CCCCS(=O)(=O)N1C2=NC(C(=O)OC)=C(C(=O)OC)[C@@H]3N(Cc4ccccc4)c4ccccc4[C@]23C[C@H]1C(=O)OC` yielded a largest response in the series, negative = inhibition of -16%. `CC(C)CCn1c(=O)c2c(nc3n2CCCN3Cc2ccccc2)n(C)c1=O` was tested, and the largest response in the series, negative = inhibition was 4.31%. Work on `COc1ccc(CNS(=O)(=O)c2cc(-c3cc(C)no3)ccc2C(C)C)cc1` yielded a largest response in the series, negative = inhibition of 7.48%. For `CCN(CC)C(=O)CN(c1cccc([N+](=O)[O-])c1)S(=O)(=O)c1ccccc1`, the largest response in the series, negative = inhibition was 19.8%. `COc1ccc(C(=O)CCC(=O)Nc2ccc(Cl)cc2)cc1` was tested, and the largest response in the series, negative = inhibition was 9.46%. `CCOC(=O)N1CCN(C(=O)C(=O)Nc2sc3c(c2C#N)CC(C)(C)OC3)CC1` was tested, and the largest response in the series, negative = inhibition was -14.6%. For `Cc1cc(Cl)ccc1NC(=S)NCCCN1CCCC1=O`, the largest response in the series, negative = inhibition was 5.94%. With `O=C(NC1CCCCC1)c1cc(C2CC2)on1` the largest response in the series, negative = inhibition was 2.59%. `O=c1c(O)c(Br)ccc2c(Br)c(O)c(O)c(O)c12` was tested, and the Potency was 44.7 µM (active). In the case of `O=C(Nc1ccc(S(=O)(=O)Nc2nccs2)cc1)c1cccc(S(=O)(=O)N2CCOCC2)c1`, the largest response in the series, negative = inhibition is reported as 10%. `CCc1ccccc1NC(=O)c1ccc2c(c1)CCN2S(C)(=O)=O` gave a largest response in the series, negative = inhibition of 10.6%. With `Cn1c(CCN2CCCC2)nc2cc(NS(=O)(=O)c3ccccc3)ccc21` the largest response in the series, negative = inhibition was 1.01%. Work on `COc1cccc(NC(=S)NCc2ccco2)c1` yielded a largest response in the series, negative = inhibition of 16.1%.

From PubChem BioAssay AID1490 (National Center for Advancing Translational Sciences (NCATS), 2009)
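Further: the enzyme is Sfp with the accession as filed and its product quenches rhodamine fluorescence.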
Potency means the concentration at half of the fitted maximal effect.
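Wherever largest response in the series, negative = inhibition is given: 0% = enzyme reaction without inhibitor and -100% = no enzyme wells.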
